Laboratory results reported in PubChem BioAssay AID463175 (Southern Research Specialized Biocontainment Screening …, 2010).
A number with no mark means an inactive call.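 Rule for the calls: active = inhibition above 40% at one or more tested concentrations in the dose response counterscreen; inactive = inhibition below 40% at every dose tested.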

Assay: general growth reporter, non-PhoP nmpC promoter – synthesized compounds, set 5, counter-screen for PhoP regulon inhibitor project, late-stage follow-up (AID 463175)
Conditions: S. Typhimurium non-PhoP-regulated nmpC promoter-GFP fluorescence (growth counterscreen), 4 h; series mostly up to 150 µM; inhibition: at the top concentration

Row | Structure (SMILES) | inhibition [%]
1 | O=C1C2=C(Nc3ccccc3SC2c2ccc(Cl)cc2)c2ccccc21 (stereo unspecified) | 32.2
2 | O=C1C2=C(Nc3ccccc3SC2c2cccc(Br)c2)c2ccccc21 (stereo unspecified) | 14.8
3 | Clc1ccc(C2Sc3ccccc3N=C3c4ccccc4CC32)cc1 (stereo unspecified) | 1.17
4 | COc1cccc(NC(=O)N2CCCN(Cc3ccccc3F)C2)c1 | 24.9
5 | O=C1C2=C(Nc3ccccc3SC2c2cccnc2)c2ccccc21 (stereo unspecified) | 9.45
6 | Cc1ccc(C2Sc3ccccc3N=C3c4ccccc4CC32)cc1 (stereo unspecified) | 12.7
